Results on 174 sequences are retold here after article PMC6212790, “How bacterial xenogeneic silencer rok distinguishes foreign from self DNA in its resident genome”.

In all, about 33,000 sequences were measured (“e-score”: median about -0.038, highest 2% from about 0.33 on). The list comes from a sample in which the highest values are over-represented; it also holds similar and randomly drawn sequences.

For this assay, the target named is T1, GST-Rok-C97-191 (Bacillus subtilis subsp. subtilis str. …, UniProt O34857 97-191).
T1 sequence: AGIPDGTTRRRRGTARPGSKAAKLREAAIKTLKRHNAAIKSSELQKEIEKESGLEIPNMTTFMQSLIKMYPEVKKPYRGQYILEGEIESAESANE
Description: protein binding microarray; Rok is a gene silencer of Bacillus subtilis; high values mean tight binding. Particulars: protein: recombinant; tags: GST (pTH5325, pDEST15-Magic modified); dsDNA, one strand shown. Summed up: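 Every oligonucleotide joins a 25-mer constant primer to a 35-mer variable part drawn from a de Bruijn sequence of order 10, so each non-palindromic 8-mer appears at least 32 times and each palindromic 8-mer 16 times. The preference for every 8-mer is reported as a unitless, rank-based enrichment score (E-score). This score spans 0.5 for the most favored 8-mer to −0.5 for the most disfavored.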
With AACTACGT, the binding signal came to 0.338 E-score.

On to AGTAGCTG, for which the binding signal amounted to 0.233 E-score.

As for ATGATACG, the binding signal is 0.141 E-score.

For the sequence CAACTACG, the binding signal was found to be 0.113 E-score.

Consider ATATAGCC, for which the binding signal was 0.135 E-score.

With TAGTCGCA, the binding signal is 0.00372 E-score.

Consider ATCTACCG, for which the binding signal stood at 0.394 E-score.

For the sequence AGTATATA, the binding signal worked out at 0.428 E-score.

For AATATAAC, the binding signal was 0.205 E-score.

Take ATCGAGGC: the binding signal was -0.159 E-score.

As for AACTATTG, the binding signal came out at 0.291 E-score.

Turning to ACGGTAGC, the binding signal worked out at 0.0805 E-score.

With ACTCCTTA, the binding signal is 0.00627 E-score.

ACAGATAT: the binding signal came out at 0.185 E-score.

Turning to CAGCAAGA, the binding signal was 0.159 E-score.

ATAGTAGA: the binding signal stood at 0.355 E-score.

As to AACTACGC, the binding signal is 0.126 E-score.

Consider GGAGTAGA, for which the binding signal amounted to 0.102 E-score.

Turning to CGCAAAGA, the binding signal stood at -0.193 E-score.

Consider CTGTACCA, for which the binding signal came to -0.0649 E-score.

As to GATACTAC, the binding signal amounted to 0.313 E-score.

As to CCCATATC, the binding signal was -0.0677 E-score.

Turning to ATAACTAC, the binding signal is 0.323 E-score.

Regarding TGACAAAA, the binding signal is 0.0786 E-score.

As for CACCTATA, the binding signal was found to be 0.223 E-score.

As for AAGATGAG, the binding signal was 0.0366 E-score.

Turning to ACATAGTA, the binding signal amounted to 0.298 E-score.

Consider TAAATCTA, for which the binding signal came to 0.364 E-score.

On to CAAGTATA, for which the binding signal is 0.251 E-score.

ACAAACTG: the binding signal was determined as 0.0787 E-score.

Regarding GGTCCGAC, the binding signal is -0.143 E-score.

As to AAATAGTT, the binding signal came to 0.406 E-score.

For CACTACCG, the binding signal is 0.065 E-score.

Regarding ATAGTTGA, the binding signal amounted to 0.215 E-score.

In the case of CAATACTA, the binding signal came out at 0.217 E-score.

As for AGGAGGGA, the binding signal was found to be -0.173 E-score.

In the case of ACTCGTTA, the binding signal turned out to be 0.225 E-score.

Consider AAATATTG, for which the binding signal amounted to 0.286 E-score.

As to AATACTAT, the binding signal stood at 0.35 E-score.

On to CCGTACTC, for which the binding signal amounted to 0.0243 E-score.

On to GTTATATA, for which the binding signal is 0.31 E-score.

With CTTCATTA, the binding signal was 0.0438 E-score.

As for GACTAAAA, the binding signal came to 0.144 E-score.

As for CTTTACTC, the binding signal was found to be -0.199 E-score.

On to GGTAGTAC, for which the binding signal was found to be 0.268 E-score.

Consider CCAGGCCG, for which the binding signal was -0.0324 E-score.

Regarding CTAGAAAC, the binding signal came out at 0.34 E-score.

Regarding AAAAACTT, the binding signal came out at -0.191 E-score.

AATAGATG: the binding signal was 0.267 E-score.

Take AGAATCTA: the binding signal came to 0.322 E-score.

In the case of GTATTGTA, the binding signal is 0.212 E-score.

In the case of CGTTTCGA, the binding signal was determined as -0.111 E-score.

Turning to ATGGTGAA, the binding signal stood at 0.0706 E-score.

Regarding CATACATA, the binding signal was 0.234 E-score.

Take CCAAACTA: the binding signal is 0.376 E-score.

For the sequence CGTCCCAA, the binding signal came out at -0.181 E-score.

ATATAAAC: the binding signal is 0.33 E-score.

In the case of ACATTTAC, the binding signal is 0.315 E-score.

As for ATAATTAC, the binding signal came to 0.332 E-score.

CTATAGAA: the binding signal turned out to be 0.283 E-score.

Turning to GAAGCTAC, the binding signal is 0.309 E-score.

As for ATCTAACA, the binding signal was 0.192 E-score.

AGTAGATC: the binding signal was determined as 0.323 E-score.

On to CTATTGGC, for which the binding signal came out at -0.0724 E-score.

For ATAATGTG, the binding signal is 0.167 E-score.

CATAGTAA: the binding signal stood at 0.272 E-score.

AGCGTACC: the binding signal is -0.188 E-score.

ATATGTTA: the binding signal was 0.331 E-score.

AATACTAA: the binding signal stood at 0.287 E-score.

On to CATCCAAC, for which the binding signal worked out at -0.0608 E-score.

For the sequence ACAAGGAG, the binding signal came to -0.167 E-score.

On to AGAACTAC, for which the binding signal stood at 0.369 E-score.

For AGCTAATC, the binding signal is 0.102 E-score.

As for AGTCAACT, the binding signal came out at 0.173 E-score.

In the case of ACTGCCCT, the binding signal came out at -0.164 E-score.

Take GAGAAAAA: the binding signal was determined as 0.0631 E-score.

Regarding CATATTAA, the binding signal turned out to be 0.194 E-score.

Regarding CCACATAC, the binding signal came to 0.16 E-score.

As to ACCAACAT, the binding signal is 0.157 E-score.

With TACTACCA, the binding signal worked out at 0.404 E-score.

Consider CGACCGGA, for which the binding signal was -0.00838 E-score.

As to AGTAAAAC, the binding signal is 0.246 E-score.

For GCGTAGAC, the binding signal is -0.111 E-score.

As to CGTGTAGC, the binding signal came to -0.0895 E-score.

AGCACGGA: the binding signal was found to be 0.0231 E-score.

In the case of AGAACTAA, the binding signal stood at 0.259 E-score.

Regarding CGGCTAAC, the binding signal was 0.00729 E-score.

Take AGTAATAC: the binding signal came out at 0.274 E-score.

Take GGATATAA: the binding signal was 0.3 E-score.

On to ATACTATC, for which the binding signal turned out to be 0.359 E-score.

As to TAAAACTA, the binding signal is 0.334 E-score.

Turning to CTTGTGGC, the binding signal came out at -0.167 E-score.

Consider ATAACTAG, for which the binding signal amounted to 0.232 E-score.

Consider AACTAACT, for which the binding signal is 0.352 E-score.

For the sequence AATTCTAA, the binding signal was 0.286 E-score.

Regarding ATCAGTGC, the binding signal was -0.0896 E-score.

For ACTAATTA, the binding signal was 0.444 E-score.

Consider AAATAGTC, for which the binding signal was 0.049 E-score.

For the sequence AGACCTGC, the binding signal is -0.148 E-score.

Take ATAATGTC: the binding signal came out at 0.112 E-score.

For the sequence AATCCGAA, the binding signal is 0.0539 E-score.

Regarding ATATGGTG, the binding signal amounted to 0.159 E-score.

As for CTACAAAC, the binding signal is 0.114 E-score.

For CTCACATC, the binding signal came to -0.132 E-score.

CACTAACG: the binding signal is -0.157 E-score.

Consider CTGTGAGA, for which the binding signal is -0.127 E-score.

With ACTACATC, the binding signal turned out to be 0.334 E-score.

On to CTTTCTTC, for which the binding signal was 0.0829 E-score.

Turning to CCTACTAC, the binding signal amounted to 0.343 E-score.

On to GAAGATAA, for which the binding signal amounted to 0.224 E-score.

Regarding AATCTAAG, the binding signal was found to be 0.234 E-score.

Turning to CTAGTACC, the binding signal was 0.244 E-score.

Consider ATATAAAT, for which the binding signal was 0.419 E-score.

Regarding AGGGACCC, the binding signal came out at -0.173 E-score.

As for AATATACA, the binding signal is 0.394 E-score.

Take CTGACATA: the binding signal was found to be -0.188 E-score.

Take ACCCACTG: the binding signal amounted to -0.0641 E-score.

For the sequence CTGACGAA, the binding signal came to -0.0673 E-score.

With CATACTAC, the binding signal was found to be 0.284 E-score.

With CTATAATC, the binding signal was 0.222 E-score.

On to ATATGTAG, for which the binding signal came out at 0.386 E-score.

CAGCATGA: the binding signal was found to be -0.0331 E-score.

For CCAGTGAC, the binding signal is -0.156 E-score.

With CCTAGAAA, the binding signal was 0.16 E-score.

Turning to AAGAAAGA, the binding signal was 0.0949 E-score.

Regarding ATTTAGGG, the binding signal is -0.024 E-score.

For ACCGGTAG, the binding signal amounted to 0.335 E-score.

Turning to CGATCGAA, the binding signal was 0.239 E-score.

Consider GTGGTAAA, for which the binding signal stood at 0.21 E-score.

Regarding TTAACTAA, the binding signal is 0.235 E-score.

In the case of ACCCGCTA, the binding signal is 0.0179 E-score.

As to GGATTCTA, the binding signal was found to be 0.293 E-score.

Take AGATAGAT: the binding signal was found to be 0.349 E-score.

In the case of GATTGTAA, the binding signal is 0.0411 E-score.

With GAGTCTTA, the binding signal turned out to be -0.0226 E-score.

Regarding CGTTTCTC, the binding signal came out at -0.0794 E-score.

With AAATATTA, the binding signal was determined as 0.355 E-score.

Take AATAAGAC: the binding signal stood at 0.0721 E-score.

Turning to CGTAACTA, the binding signal was determined as 0.314 E-score.

For ACTCACTG, the binding signal amounted to 0.00942 E-score.

On to TGCCTAAA, for which the binding signal is -0.0357 E-score.

On to CATGTACC, for which the binding signal was 0.227 E-score.

For the sequence AAAACTCC, the binding signal is 0.137 E-score.

With AAAGTTAG, the binding signal came to 0.156 E-score.

Turning to CGTACTAC, the binding signal was 0.305 E-score.

Consider ACCTCACT, for which the binding signal came out at -0.0237 E-score.

With GGTATAAA, the binding signal came out at 0.352 E-score.

Regarding TCATGAAA, the binding signal came to 0.0251 E-score.

As for CTCTCGCA, the binding signal turned out to be -0.118 E-score.

As to TGTAAAAA, the binding signal stood at 0.34 E-score.

With CCTATTCG, the binding signal was determined as -0.0809 E-score.

On to GGCGACTA, for which the binding signal was determined as -0.103 E-score.

Take AAATTTTA: the binding signal stood at 0.374 E-score.

GGCAAGAA: the binding signal was determined as -0.058 E-score.

On to ATATCTTC, for which the binding signal came to 0.344 E-score.

Take CTACTAAA: the binding signal worked out at 0.379 E-score.

With CGTACTAG, the binding signal is 0.0424 E-score.

For the sequence ATATACCG, the binding signal came out at 0.384 E-score.

On to GGTACTAC, for which the binding signal turned out to be 0.233 E-score.

Take GATGGCGA: the binding signal came out at 0.0644 E-score.

Regarding CACCGGTA, the binding signal was 0.0827 E-score.

As to ATGGACGC, the binding signal is -0.141 E-score.

GCGGGAGA: the binding signal was -0.111 E-score.

On to AATTAGTA, for which the binding signal turned out to be 0.408 E-score.

Consider CCTGTCAG, for which the binding signal worked out at -0.131 E-score.

CTACCACA: the binding signal came out at 0.343 E-score.

With TCCATTCA, the binding signal is -0.131 E-score.

Take GTATTAGA: the binding signal is 0.171 E-score.

For the sequence GAAAGTAC, the binding signal is 0.35 E-score.

As for ACTCTTTA, the binding signal was 0.0447 E-score.

With CTAGTTAC, the binding signal came out at 0.38 E-score.

For the sequence AAGTATAA, the binding signal is 0.187 E-score.

Regarding CGTCATAC, the binding signal turned out to be 0.0184 E-score.

Turning to AAAACTAC, the binding signal amounted to 0.433 E-score.
